{"source": "the supplement of paper PMC10498489", "note": "Among all 2,300 compounds or so, about 330 (14%) showed activity. A selection follows. Values without a mark were called inactive.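 The calls were made as follows: active = median modified Z-score above 1.96; inactive = 1.96 or below.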"}
{"tested_on": "HepG2 Srxn1-GFP reporter cells (+30 nM CDDO-Me)", "test": "Srxn1-GFP intensity median modified Z-score relative to plate median; higher = stronger NRF2 / oxidative stress reporter activation, active = hit call of the paper", "conditions": "10 µM; exposure time: 24h", "how_it_was_run": "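Per-cell cytoplasmic GFP was measured on confocal images of formaldehyde-fixed, Hoechst-stained HepG2 Srxn1-GFP BAC reporter cells, excluding images with fewer than 100 cells. Before this, the cells (20,000 per well, 96-well plates) were co-exposed for 24 h to compound at 10 μM and an NRF2 activator at 30 nM with ≤0.1% DMSO, in three replicate plates. Each value is the median over replicates of the per-plate modified Z-score of GFP intensity. That score was scaled with 1.4826 × median absolute deviation.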"}
{"smiles": "O[C@@H]1[C@@H](O)[C@@H](O)OC[C@H]1O", "Srxn1-GFP intensity median modified Z-score": 0.871}
{"smiles": "CN(C)C(N)=NC(=N)N", "note": "[euspeclibcmpd874]", "Srxn1-GFP intensity median modified Z-score": -0.199}
{"smiles": "C[C@]12C=CC(=O)CC1=CCC1C3C[C@@H](O)[C@](O)(C(=O)CO)[C@@]3(C)C[C@H](O)[C@@]12F", "note": "(stereo partly specified) [euspeclibcmpd302]", "Srxn1-GFP intensity median modified Z-score": -0.809}
{"smiles": "CC1(C)SC2C(NC(=O)C(C(=O)O)c3ccsc3)C(=O)N2C1C(=O)O", "note": "(stereo unspecified) [euspeclibcmpd2129]", "Srxn1-GFP intensity median modified Z-score": -0.127}
{"smiles": "CN1CCC[C@@H]1Cc1c[nH]c2ccc(CCS(=O)(=O)c3ccccc3)cc12", "note": "[euspeclibcmpd938]", "Srxn1-GFP intensity median modified Z-score": -0.193}
{"smiles": "CC12CCC(=O)CC1=CCC1C2[C@@H](O)CC2(C)C1CC[C@]2(O)C(=O)COP(=O)(O)O", "note": "(stereo partly specified) [euspeclibcmpd153]", "Srxn1-GFP intensity median modified Z-score": -0.722}
{"smiles": "NC(C(=O)C(O)C(O)CO)C(O)O", "note": "(stereo unspecified) [euspeclibcmpd1661]", "Srxn1-GFP intensity median modified Z-score": -0.409}
{"smiles": "CCC(C)[C@H]1O[C@]2(C=C[C@@H]1C)C[C@@H]1C[C@@H](C/C=C(\\C)[C@@H](OC3C[C@H](OC)C(O[C@H]4C[C@H](OC)[C@@H](NC(C)=O)[C@H](C)O4)[C@H](C)O3)[C@@H](C)/C=C/C=C3\\CO[C@@H]4[C@H](O)C(C)=CC(C(=O)O1)[C@]34O)O2", "note": "(stereo partly specified) [euspeclibcmpd495]", "Srxn1-GFP intensity median modified Z-score": 0.588}
{"smiles": "CC(C)=CCCC1(C)C=Cc2c(O)c3c(c(CC=C(C)C)c2O1)OC12C(CC4CC1C(C)(C)OC2(C=CC(C)C(=O)O)C4O)C3=O", "note": "(stereo unspecified) [euspeclibcmpd1941]", "Srxn1-GFP intensity median modified Z-score": "50.9 (active)"}
{"smiles": "N=c1[nH]cnc2c1ncn2[C@@H]1O[C@H](CO)[C@@H](O)[C@H]1O", "note": "[euspeclibcmpd2100]", "Srxn1-GFP intensity median modified Z-score": -0.0799}
{"smiles": "CC(C)=CCCC(C)C1CC[C@@]2(C)C3=C(CC[C@]12C)C1(C)CC[C@H](O)C(C)(C)C1CC3", "note": "(stereo partly specified) [euspeclibcmpd2336]", "Srxn1-GFP intensity median modified Z-score": 0.013}
{"smiles": "O=c1[nH]cnc2[nH]cnc12", "note": "[euspeclibcmpd1584]", "Srxn1-GFP intensity median modified Z-score": 0.249}
{"smiles": "N=C(N)N/N=C\\c1c(Cl)cccc1Cl", "note": "[euspeclibcmpd143]", "Srxn1-GFP intensity median modified Z-score": 0.55}
{"smiles": "CC(=O)Oc1cccc2c1C(=O)c1c(OC(C)=O)cc(C(=O)O)cc1C2=O", "note": "[euspeclibcmpd1072]", "Srxn1-GFP intensity median modified Z-score": "4.68 (active)"}
{"smiles": "CCCCCCCCCCCCCCCC[N+](C)(C)CCN(Cc1ccc(OC)cc1)c1ncccn1", "note": "[euspeclibcmpd626]", "Srxn1-GFP intensity median modified Z-score": 1.67}
{"smiles": "[Cl][Ca][Cl]", "note": "[euspeclibcmpd2470]", "Srxn1-GFP intensity median modified Z-score": 1.27}
{"smiles": "COc1ccc(/C=C/C(=O)c2ccc(O)cc2O)cc1", "note": "[euspeclibcmpd1445]", "Srxn1-GFP intensity median modified Z-score": 1.77}
{"smiles": "CCC(CCC(C)[C@H]1CCC2C3CC=C4C[C@@H](OC(C)=O)CC[C@]4(C)C3CC[C@@]21C)C(C)C", "note": "(stereo partly specified) [euspeclibcmpd1595]", "Srxn1-GFP intensity median modified Z-score": -0.573}
{"smiles": "Cc1cc(/C=C/c2ccc3cc(N(C)C)ccc3[n+]2C)c(C)n1-c1ccccc1", "note": "[euspeclibcmpd260]", "Srxn1-GFP intensity median modified Z-score": "28.6 (active)"}
{"smiles": "Oc1cc2c(cc1O)C1c3ccc(O)c(O)c3OCC1(O)C2", "note": "(stereo unspecified) [euspeclibcmpd1605]", "Srxn1-GFP intensity median modified Z-score": -0.437}
{"smiles": "C[C@H]1c2cccc(O)c2C(=O)C2C(=O)[C@]3(O)C(=O)C(C(N)=O)C(=O)C(N(C)C)[C@@H]3[C@@H](O)[C@@H]21", "note": "(stereo partly specified) [euspeclibcmpd105]", "Srxn1-GFP intensity median modified Z-score": -1.04}
{"smiles": "CC1/C=C/C=C/C=C/C=C/C=C/C=C/C=C/C(OC2O[C@H](C)[C@@H](O)[C@H](N)[C@@H]2O)CC(O)C(C(=O)O)C(O)CC(=O)CC(O)CC(O)CC(O)CC(=O)CCCC(=O)CC(=O)OC1C(C)CC(C)C(O)CC(=O)c1ccc(N)cc1", "note": "(stereo partly specified) [euspeclibcmpd648]", "Srxn1-GFP intensity median modified Z-score": 1.22}
{"smiles": "C=CC/C1=C\\C(C)C[C@H](C)C[C@H](OC)[C@H]2O[C@@](O)(C(=O)C(=O)N3CCCCC3C(=O)O[C@H](/C(C)=C/C3CC[C@@H](O)[C@H](OC)C3)[C@H](C)[C@@H](O)CC1=O)[C@H](C)C[C@@H]2OC", "note": "(stereo partly specified) [euspeclibcmpd642]", "Srxn1-GFP intensity median modified Z-score": 0.0384}
{"smiles": "CC(C)CC(NC(=O)C(C)N)C(=O)O", "note": "(stereo unspecified) [euspeclibcmpd2380]", "Srxn1-GFP intensity median modified Z-score": -0.0851}
{"smiles": "CCc1nn(CCCN2CCN(c3cccc(Cl)c3)CC2)c(=O)n1CCOc1ccccc1", "note": "[euspeclibcmpd461]", "Srxn1-GFP intensity median modified Z-score": "8.98 (active)"}
{"smiles": "Nc1ccc(S(=O)(=O)N=c2cccc[nH]2)cc1", "note": "[euspeclibcmpd279]", "Srxn1-GFP intensity median modified Z-score": -0.029}
{"smiles": "CCN(CC)CCCC(C)N=c1c2ccc(Cl)cc2[nH]c2ccc(OC)cc12", "note": "(stereo unspecified) [euspeclibcmpd261]", "Srxn1-GFP intensity median modified Z-score": "19.2 (active)"}
{"smiles": "COc1ccc2c(c1)OCC(Cc1ccc(OC)c(OC(C)=O)c1)C2=O", "note": "(stereo unspecified) [euspeclibcmpd1962]", "Srxn1-GFP intensity median modified Z-score": 1.39}
{"smiles": "CC(=O)NCCc1ccc(O)c(C2C(=O)C(=O)c3c(c(O)c4c(C(=O)O)c(C(=O)O)c(O)cc4c3O)C2=O)c1", "note": "(stereo not drawn) [euspeclibcmpd1580]", "Srxn1-GFP intensity median modified Z-score": -0.208}
{"smiles": "CCCCc1nc(Cl)c(CO)n1Cc1ccc(-c2ccccc2-c2nn[nH]n2)cc1", "note": "[euspeclibcmpd678]", "Srxn1-GFP intensity median modified Z-score": -0.235}
{"smiles": "Cc1nnc(SC=C2CSC3C(NC(=O)Cn4cnnn4)C(=O)N3C2C(=O)O)s1", "note": "(stereo unspecified) [euspeclibcmpd2337]", "Srxn1-GFP intensity median modified Z-score": 0.336}
{"smiles": "CCN(C(=O)COC(=O)C1=NNC(=O)CC1)C1CCS(=O)(=O)C1", "note": "(stereo unspecified)", "Srxn1-GFP intensity median modified Z-score": 1.01}
{"smiles": "CC(=O)OC=C1CSC2C(NC(=O)Cc3cccs3)C(=O)N2C1C(=O)O", "note": "(stereo not drawn) [euspeclibcmpd2267]", "Srxn1-GFP intensity median modified Z-score": 0.967}
{"smiles": "O=c1c(O)cc(C2Oc3cc(O)cc(O)c3C[C@H]2O)cc2c(C3Oc4cc(O)cc(O)c4C[C@@H]3O)cc(O)c(O)c12", "note": "(stereo partly specified) [euspeclibcmpd1420]", "Srxn1-GFP intensity median modified Z-score": -0.548}
{"smiles": "C[C@]12CC[C@@H](O)C[C@H]1CCc1ccccc12", "note": "[euspeclibcmpd1508]", "Srxn1-GFP intensity median modified Z-score": -0.327}
{"smiles": "O=C(COC(=O)C12CC3CC(C1)CC(c1ccccc1)(C3)C2)Nc1ncc(C(F)(F)F)cc1Cl", "Srxn1-GFP intensity median modified Z-score": 1.42}
{"smiles": "CC(=O)Nc1cc2ccccc2oc1=O", "note": "[euspeclibcmpd1797]", "Srxn1-GFP intensity median modified Z-score": 0.241}
{"smiles": "CCCCC(=O)O[C@H]1CCC2C3CCc4cc(O)ccc4C3CC[C@@]21C", "note": "(stereo partly specified) [euspeclibcmpd117]", "Srxn1-GFP intensity median modified Z-score": -0.716}
{"smiles": "Cc1cc2nc3ccc(N(C)C)cc3[s+]c2cc1N", "note": "[euspeclibcmpd1030]", "Srxn1-GFP intensity median modified Z-score": "9 (active)"}
{"smiles": "Cc1nc2ccccc2n1Cc1ccc(Cl)cc1", "note": "[euspeclibcmpd2199]", "Srxn1-GFP intensity median modified Z-score": "5.5 (active)"}
{"smiles": "CC(CN(C)C)CN1c2ccccc2CCc2ccccc21", "note": "(stereo unspecified) [euspeclibcmpd531]", "Srxn1-GFP intensity median modified Z-score": 0.095}
{"smiles": "Nc1ccc(S(=O)(=O)N=c2nccc[nH]2)cc1", "note": "[euspeclibcmpd274]", "Srxn1-GFP intensity median modified Z-score": -0.479}
{"smiles": "C[C@]12CCC(=O)CC1=CCC1C2[C@@H](O)C[C@@]2(C)C1CC[C@]2(O)C(=O)COC(=O)CCC(=O)O", "note": "(stereo partly drawn) [euspeclibcmpd152]", "Srxn1-GFP intensity median modified Z-score": -0.766}
{"smiles": "O=C(N[C@@H](CO)[C@H](O)c1ccc([N+](=O)[O-])cc1)C(Cl)Cl", "note": "[euspeclibcmpd53]", "Srxn1-GFP intensity median modified Z-score": -0.347}
{"smiles": "C1CCN2C[C@@H]3C[C@H](CN4CCCC[C@@H]34)[C@H]2C1", "note": "[euspeclibcmpd2370]", "Srxn1-GFP intensity median modified Z-score": -0.181}
{"smiles": "CCCCOC(=O)c1ccc(N)cc1", "note": "[euspeclibcmpd342]", "Srxn1-GFP intensity median modified Z-score": 0.38}
{"smiles": "COc1cc2c(cc1OC)C1C(=O)c3ccc4c(c3O[C@@H]1CO2)C=CC(C)(C)O4", "note": "(stereo partly specified) [euspeclibcmpd1734]", "Srxn1-GFP intensity median modified Z-score": "12.7 (active)"}
{"smiles": "CCN(CC)CCNC(=O)c1cc(S(C)(=O)=O)ccc1OC", "note": "[euspeclibcmpd525]", "Srxn1-GFP intensity median modified Z-score": -0.717}
{"smiles": "N=c1[nH]c(C(CCC(=O)O)C(=O)N=C2C(=O)N3C(C(=O)O)=CCS[C@H]23)cs1", "note": "(stereo partly specified) [euspeclibcmpd717]", "Srxn1-GFP intensity median modified Z-score": -0.318}
{"smiles": "CC[C@H]1OC(=O)C[C@@H](O)[C@H](C)[C@@H](O[C@@H]2O[C@H](C)[C@@H](O[C@H]3C[C@@](C)(O)[C@@H](O)[C@H](C)O3)[C@H](N(C)C)[C@H]2O)[C@@H](CC=O)CC(C)C(=O)/C=C/C(C)=C/C1CO[C@@H]1O[C@H](C)[C@@H](O)[C@@H](OC)[C@H]1OC", "note": "(stereo partly specified) [euspeclibcmpd742]", "Srxn1-GFP intensity median modified Z-score": -0.617}
{"smiles": "COc1cc([C@@H]2c3cc4c(cc3C(O[C@@H]3O[C@@H]5CO[C@@H](c6cccs6)OC5[C@H](O)[C@H]3O)C3COC(=O)C32)OCO4)cc(OC)c1O", "note": "(stereo partly specified) [euspeclibcmpd647]", "Srxn1-GFP intensity median modified Z-score": "8.51 (active)"}
{"smiles": "C[C@](N)(Cc1ccc(O)c(O)c1)C(=O)O", "note": "[euspeclibcmpd194]", "Srxn1-GFP intensity median modified Z-score": -0.447}
{"smiles": "CCN(CC)Cc1ccc(N=c2cc[nH]c3cc(Cl)ccc23)cc1O", "note": "[euspeclibcmpd22]", "Srxn1-GFP intensity median modified Z-score": "3.72 (active)"}
{"smiles": "COc1cc2[nH]c(N3CCN(C(=O)c4ccco4)CC3)nc(=N)c2cc1OC", "note": "[euspeclibcmpd1302]", "Srxn1-GFP intensity median modified Z-score": -0.393}
{"smiles": "NC(Cc1cc(I)c(Oc2cc(I)c(O)c(I)c2)c(I)c1)C(=O)O", "note": "(stereo unspecified) [euspeclibcmpd345]", "Srxn1-GFP intensity median modified Z-score": -0.572}
{"smiles": "C=CC1=C(C(=O)O)N2C(=O)C(NC(=O)C(=NO)c3csc(=N)[nH]3)C2SC1", "note": "(stereo unspecified) [euspeclibcmpd718]", "Srxn1-GFP intensity median modified Z-score": -0.455}
